Data as given in PubChem BioAssay AID720522 (National Center for Advancing Translational Sciences (NCATS), 2013).
Among all 1,400 compounds or so, about 60 (4%) were called active. Not shown: some 7% with an inconclusive outcome. Calls follow the shape of the dose curve; as a rule, active = well fitted inhibition curve with a large enough effect; inconclusive = small, poorly fitted or top-dose-only effect; inactive = flat fitted curve, though single readings scatter. Not all results are given here. Where a call stands in place of a potency, no number is given.

biological target: Luciferin 4-monooxygenase (Photinus pyralis) (UniProt P08659); assay: Nrf2 qHTS screen for inhibitors: Purified Fluc Biochemical Counterscreen for Hit Validation; details: purified firefly luciferase, luminescence inhibition; series mostly up to 57.5 µM; also: nearly all actives have a fitted effect of over 65% in size
Sequence (P08659 whole entry, looked up): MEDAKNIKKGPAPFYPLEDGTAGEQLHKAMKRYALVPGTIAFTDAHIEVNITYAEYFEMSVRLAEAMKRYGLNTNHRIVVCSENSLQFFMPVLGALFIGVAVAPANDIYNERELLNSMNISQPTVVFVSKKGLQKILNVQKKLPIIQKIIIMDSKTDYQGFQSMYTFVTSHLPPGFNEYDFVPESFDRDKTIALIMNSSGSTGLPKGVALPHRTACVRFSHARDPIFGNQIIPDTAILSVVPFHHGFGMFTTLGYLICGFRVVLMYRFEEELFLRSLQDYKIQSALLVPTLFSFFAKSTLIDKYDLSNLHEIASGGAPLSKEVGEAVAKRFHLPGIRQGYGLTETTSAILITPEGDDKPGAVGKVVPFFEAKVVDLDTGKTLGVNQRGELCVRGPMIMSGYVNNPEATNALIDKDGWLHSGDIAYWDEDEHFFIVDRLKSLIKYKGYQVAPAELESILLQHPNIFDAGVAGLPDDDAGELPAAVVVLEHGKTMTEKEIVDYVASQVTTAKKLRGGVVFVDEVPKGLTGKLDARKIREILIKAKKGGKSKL
From the text: Nrf2 is a transcription factor that maintains cellular redox homoestasis and protects cells from xenobiotics. Nrf2 binds to the antioxidant response element (ARE) to induce gene expression of a broad spectrum of genes that encode for antioxidants. […] Finding a small molecule that act as an inhibitor of Nrf2 function would represent a novel therapeutic target that could lead to improvement in survival of patients undergoing chemo- and/or radio- therapy.
A biochemical assay in 1536 well format was developed and utilized to remove compounds that inhibit the luciferase reporter (Fluc) rather than the Nrf2 enzyme. Inhibition of this assay = false positive inhibition of Nrf2.
NIH Chemical Genomics Center [NCGC]
NIH Molecular Libraries Probe Centers Network [MLPCN]
Assay Submitter (PI): Shyam Biswal, Johns Hopkins University
[1] Shibata T., et al., Genetic alteration of Keap1 confers constitutive Nrf2 activation and resistance to chemotherapy in gallbladder cancer. Gastroenterology, 2008.
[2] Sjoblom T., et al., The consensus coding sequences of human breast and colorectal cancers. Science, 2006.
Three microliter of substrate solution containing 50mM Tris acetate, 13.3 mM Mg-acetate, 0.01mM ATP, 0.01% Tween, 0.05% BSA and 0.01mM D-Luciferin (Sigma, #L9504) was dispensed into 1536 well white solid bottom assay plate (Greiner Bio, #789173-F). Twenty-three nanoliter of compounds dissolved in DMSO at different concentrations was added to the plate using a Kalypsys 1536-pin tool. Then 1 uL of firefly luciferase reagent containing 50mM Tris-acetate and 0.04uM P. pyralis luciferase (Sigma, #L9506) was added. The final DMSO concentration was maintained at 0.56%. Luminescence signal was acquired using the PerkinElmer Viewlux plate reader after incubation at room temperature for 10 minutes.
Potency is read from the fitted curve at half-maximal effect.

| Compound | Potency |
| --- | --- |
| O=C(CCC(=O)N1CCN(S(=O)(=O)c2ccc(Cl)cc2)CC1)NCc1cccc(C(F)(F)F)c1 | inactive |
| CCC(C)N1C(=O)S/C(=C/c2ccc(Sc3nc4ccccc4[nH]3)o2)C1=O (stereo not given) | inactive |
| CC(=O)N1c2ccc(S(=O)(=O)N3CCCC(C(=O)Nc4cccc(Cl)c4)C3)cc2CC1C (stereo not given) | inactive |
| Cc1nc(N2CCOCC2)c2c(C)c(C(=O)Nc3ccc(C(F)(F)F)cc3)sc2n1 | inactive |
| CC(=O)N1CCCc2cc(S(=O)(=O)N3CCCC(C(=O)N4CCN(c5cccc(Cl)c5)CC4)C3)ccc21 (stereo not given) | inactive |
| Cc1ccc(NS(=O)(=O)c2cccs2)cc1S(=O)(=O)N1CCCCCC1 | inactive |
| CNC(=O)c1cccc2nc3ccccc3nc12 | inactive |
| CC1CCCN(S(=O)(=O)c2ccc(C(=O)Nc3nnc(-c4ccncc4)o3)cc2)C1 (stereo not given) | inactive |
| CCOc1ccc(S(=O)(=O)N2CCCCC2)cc1NC(=O)CN1CCCC1c1cccs1 (stereo not given) | inactive |
| CC(=NNC(=S)N1CCCCCC1)c1ccccn1 | 12 µM (active) |
| COc1ccc(OC)c(Cc2cnc3nc(N)nc(N)c3c2C)c1 | inactive |
| N#CC(C#N)=CN=c1ccn(Cc2ccc(Cl)cc2Cl)cc1 | inactive |
| C[n+]1ccc(/C=C/c2c[nH]c3ccccc23)cc1 | inactive |
| CCCOc1ccc(C(=O)Nc2ccc3oc(-c4cccc(Cl)c4Cl)nc3c2)cc1 | inactive |
| CC(=O)OC(C)C[N+](C)(C)C (stereo not given) | inactive |
| CC(=O)N1c2ccc(S(=O)(=O)N3CCCC(C(=O)NCc4ccc(Cl)cc4)C3)cc2CC1C (stereo not given) | inactive |
| Cc1c(Cl)cccc1NC(=O)Cn1cc(C(=O)c2cccs2)c2ccccc21 | inactive |
| Cn1nccc1C(=O)NC1CCCc2c1cnn2-c1ccc(F)cc1F (stereo not given) | inactive |
| O=C(OCCOc1ccccc1Cl)c1cc(S(=O)(=O)N2CCCCC2)ccc1N1CCOCC1 | inactive |
| COc1cccc(-c2nc(CS(=O)(=O)CC(=O)N3CCN(c4cc(C)ccc4C)CC3)c(C)o2)c1 | inactive |

| Compound | Potency |
| --- | --- |
| O=c1[nH]c(SCc2cccc(F)c2)nc2ccccc12 | inactive |
| CC(=O)Nc1ccc(Nc2c3ccccc3nc3ccccc23)cc1 | inactive |
| COc1ccc(C(=O)C[n+]2ccc(N)c(C)c2C)cc1 | inactive |
| CC(C)Cn1c(N)c(C(=O)COC(=O)CN2C(=O)C3CC=CCC3C2=O)c(=O)n(C)c1=O (stereo not given) | inactive |
| COc1ccc(CC(=O)Nc2nc(-c3ccc(F)c(F)c3)cs2)cc1OC | inactive |
| Cc1cc(C(=O)NC2CCCc3c2cnn3-c2cccc(C)c2C)c(C)o1 (stereo not given) | inactive |
| Cc1cc(C)c(-c2csc(NC(=O)CCCc3nc4ccccc4c(=O)[nH]3)n2)c(C)c1 | inactive |
| CC1CCN(S(=O)(=O)c2ccc(NC(=O)C3CC(=O)N(c4ccccc4)C3)cc2)CC1 (stereo not given) | inactive |
| CN(Cc1cccnc1)C(=O)c1cc(COc2ccc3ncccc3c2)on1 | inactive |
| CCCCCCCCn1c2c(c(=N)c3c1CCC3)CCCC2 | inactive |
| COCCn1c(SCC(=O)Nc2ccccc2F)nc2c(c1=O)SCC2 | inactive |
| CCOC(=O)c1cnc(-n2nc(C)cc2C)nc1NNc1cc(C)nc(-c2ccccc2)n1 | inactive |
| CC[C@H]1CN2CCc3cc(OC)c(OC)cc3[C@@H]2C[C@@H]1C[C@H]1NCCc2cc(OC)c(OC)cc21 | inactive |
| Cc1cc(C)cc(NS(=O)(=O)c2ccc(Oc3ncc(C(F)(F)F)cc3Cl)cc2)c1 | inactive |
| Cc1csc[n+]1CCC1CCCCC1 | inactive |
| O=C(CN1C(=O)c2ccccc2S1(=O)=O)N1CCc2ccccc21 | 4.26 µM (active) |
| CCCOc1ccc(Cc2c(Cl)nc(SC)nc2NC)cc1 | inactive |
| Cc1ccc(S(=O)(=O)N2CCN(c3ncnc4ccccc34)CC2)cc1 | inactive |
| COc1ccc(N2CCN(C(=O)CSCc3nc(-c4ccccc4Cl)oc3C)CC2)cc1 | inactive |
| Cc1ccc(NC(=O)C2CC(=O)N(c3ccc4c(c3)OCCO4)C2)cc1S(=O)(=O)N1CCCCCC1 (stereo not given) | inactive |

| Compound | Potency |
| --- | --- |
| OCCCNc1nccc(-c2cc(Nc3cccc(Cl)c3)ncn2)n1 | inactive |
| CC1(C)CC(N2CCN(C(c3ccccc3)c3ccccc3)CC2)=CC(=[N+]2CCCCC2)C1 | inactive |
| O=C1C=C(c2ccnc3cc(Cl)ccc23)C[C@@H](c2ccc3c(c2)OCO3)C1 | inactive |
| CC1(C)O[C@@H]2CC3C4C[C@H](F)C5=CC(=O)C=CC5(C)C4C(O)CC3(C)[C@]2(C(=O)CO)O1 (stereo not given in full) | inactive |
| CCNS(=O)(=O)c1ccc(CCC(=O)N2CCN(c3cc(Cl)ccc3C)CC2)cc1 | inactive |
| CN(C)c1ccc(/C=C/c2sc3ccccc3[n+]2CCCCBr)cc1 | inactive |
| O=C(Nc1ccncc1)c1c(F)cccc1F | inactive |
| CCCCNc1nc2c(c(=O)n(C)c(=O)n2C)n1Cc1cccc(OC)c1 | inactive |
| Cc1ccc(S(=O)(=O)N2C[C@@H]3CCCC[C@@H]3[C@@H](C)[C@H]2c2cn(Cc3ccccc3)c3ccc(F)cc23)cc1 | inactive |
| C=CCC1(CC=C)CCCN1C(=O)c1cc(COc2ccc(-n3cncn3)cc2)on1 | inactive |
| COc1ccc(CCNc2cc(N3CCN(C(=O)c4ccccc4OC)CC3)ccc2[N+](=O)[O-])cc1OC | inactive |
| Cc1oc2c(F)c(F)c(F)c(F)c2c1S(=O)(=O)Nc1cccc(C(F)(F)F)c1 | inactive |
| O=C(Nc1ccc(Br)cn1)C1CCN(S(=O)(=O)c2cccs2)CC1 | inactive |
| COc1cccc(-c2nnc(NC(=O)c3ccc(S(=O)(=O)N(CC(C)C)CC(C)C)cc3)o2)c1 | inactive |
| CCCN(c1ccc(C(C)C)cc1)S(=O)(=O)c1c(C)[nH]c(=O)[nH]c1=O | inactive |
| Cc1cccc(N2CCN(C(=O)CCS(=O)(=O)c3ccc4c(c3)NC(=O)C(C)S4)CC2)c1C (stereo not given) | inactive |
| O=C(CSc1nnc2c(n1)[nH]c1ccccc12)NC1CCCCC1 | inactive |
| O=C(CC(O)(C(F)(F)F)C(F)(F)F)Nc1ccc(Cl)c(Cl)c1 | inactive |
| O/N=C(\C[n+]1ccccc1)c1ccc(Br)cc1 | inactive |
| COc1ccc(CCNC(=O)c2ccc(CS(=O)(=O)c3ccc(Br)cc3)o2)cc1OC | inactive |
